# From PubChem BioAssay (NCATS)
# Records with an inconclusive call do not appear. Calls of active or inactive are those of the source. The call rests on the fitted dose curve; in most records, active means well fitted inhibition curve with a large enough effect; inconclusive means small, poorly fitted or top-dose-only effect; inactive means flat fitted curve, though single readings scatter.
# Test system: FAB9
# Experiment: qHTS profiling for inhibitors of Plasmodium falciparum proliferation (AID 504749); further: nearly all actives have a fitted effect of over 60% in size;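 on activity, negative = inhibition: 0% = DMSO vehicle and full inhibition = artemisinin control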
# Conditions: P. falciparum in erythrocytes, SYBR Green DNA, 72 h; series mostly up to 28.7 µM; activity, negative = inhibition: at the top concentration
# Summary of the method: (§1)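 SYBR Green fluorescence (ex 485 nm, em 535 nm) reports parasite DNA after 72 h compound exposure of infected red cells at 0.3% parasitemia, 2.5% hematocrit; signal normalized to 0.29 uM artemisinin and vehicle wells.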
# Potency means the concentration at half of the fitted maximal effect.
SMILES,"activity, negative = inhibition",Potency
CCN(CC)C(C)C(=O)c1ccccc1 (centres undefined),-5.41% (inactive),
NCc1cccnc1,9.05% (inactive),
NC(=O)CN1CCCC1=O,6.34% [at 12.8 µM] (inactive),
CCN(Cc1ccc(Cl)nc1)/C(=C/[N+](=O)[O-])NC,3.3% (inactive),
CNC(=O)NC(O)C(Cl)(Cl)Cl (centres undefined),-7% (inactive),
NC(=O)OCCCc1ccccc1,11.6% (inactive),
C[C@H]1C(=O)O[C@@H]2CCN3CC=C(COC(=O)[C@](C)(O)[C@]1(C)O)[C@H]23,-5.76% (inactive),
O=C(CCCN1CCC(n2c(=O)[nH]c3ccccc32)CC1)c1ccc(F)cc1,,3980 nM (active)
CCC1(CC)C(=O)NC(=O)NC1=O,13.8% (inactive),
COc1ccc(C(=O)N2CCCC2=O)cc1,10.7% (inactive),
CCCCCCCCC(=O)NCc1ccc(O)c(OC)c1,0.518% (inactive),
O=c1n(Cl)c(=O)n(Cl)c(=O)n1Cl,6.53% (inactive),
CC(C)[N+](C)(CCC(C(N)=O)(c1ccccc1)c1ccccc1)C(C)C,-0.726% [at 12.8 µM] (inactive),

# Test system: GB4
# Experiment: as above
# Conditions: P. falciparum in erythrocytes, SYBR Green DNA, 72 h; series mostly up to 28.7 µM; activity, negative = inhibition: at the top concentration
# Summary of the method: as §1
SMILES,"activity, negative = inhibition",Potency
CCN(CC)C(C)C(=O)c1ccccc1 (centres undefined),1.41% (inactive),
NCc1cccnc1,-4.43% (inactive),
NC(=O)CN1CCCC1=O,-6.77% [at 12.8 µM] (inactive),
CCN(Cc1ccc(Cl)nc1)/C(=C/[N+](=O)[O-])NC,-5.01% (inactive),
CNC(=O)NC(O)C(Cl)(Cl)Cl (centres undefined),-0.526% (inactive),
NC(=O)OCCCc1ccccc1,-0.868% (inactive),
C[C@H]1C(=O)O[C@@H]2CCN3CC=C(COC(=O)[C@](C)(O)[C@]1(C)O)[C@H]23,-9.11% (inactive),
O=C(CCCN1CCC(n2c(=O)[nH]c3ccccc32)CC1)c1ccc(F)cc1,,809 nM (active)
CCC1(CC)C(=O)NC(=O)NC1=O,-13.1% (inactive),
COc1ccc(C(=O)N2CCCC2=O)cc1,-24.5% (inactive),
CCCCCCCCC(=O)NCc1ccc(O)c(OC)c1,-1.56% (inactive),
O=c1n(Cl)c(=O)n(Cl)c(=O)n1Cl,5.96% (inactive),
CC(C)[N+](C)(CCC(C(N)=O)(c1ccccc1)c1ccccc1)C(C)C,-13.8% [at 12.8 µM] (inactive),

# Test system: HB3
# Experiment: as above
# Conditions: P. falciparum in erythrocytes, SYBR Green DNA, 72 h; series mostly up to 28.7 µM; activity, negative = inhibition: at the top concentration
# Summary of the method: as §1
SMILES,"activity, negative = inhibition",Potency
CCN(CC)C(C)C(=O)c1ccccc1 (centres undefined),0.327% (inactive),
NCc1cccnc1,3% (inactive),
NC(=O)CN1CCCC1=O,-19.6% [at 12.8 µM] (inactive),
CCN(Cc1ccc(Cl)nc1)/C(=C/[N+](=O)[O-])NC,-23.5% (inactive),
CNC(=O)NC(O)C(Cl)(Cl)Cl (centres undefined),-0.21% (inactive),
NC(=O)OCCCc1ccccc1,13.7% (inactive),
C[C@H]1C(=O)O[C@@H]2CCN3CC=C(COC(=O)[C@](C)(O)[C@]1(C)O)[C@H]23,-7.51% (inactive),
O=C(CCCN1CCC(n2c(=O)[nH]c3ccccc32)CC1)c1ccc(F)cc1,,1000 nM (active)
CCC1(CC)C(=O)NC(=O)NC1=O,-5.42% (inactive),
COc1ccc(C(=O)N2CCCC2=O)cc1,1.1% (inactive),
CCCCCCCCC(=O)NCc1ccc(O)c(OC)c1,-2.23% (inactive),
O=c1n(Cl)c(=O)n(Cl)c(=O)n1Cl,1.74% (inactive),
CC(C)[N+](C)(CCC(C(N)=O)(c1ccccc1)c1ccccc1)C(C)C,-2.33% [at 12.8 µM] (inactive),
